From PubChem
PLC-gamma1 inh: inhibitors of human phospholipase C gamma1; P19174; purified PLC-gamma1, fluorogenic substrate, fluorescence; inhibition, % at 12.2 µM; actives 0.84% (n = 370,000); AID 720700; in the data active = inhibition above about 9.5%
ADAM10 inh: inhibits human ADAM10. inhibition, % at 7 µM. recombinant ADAM10, EDANS/DABCYL FRET peptide cleavage, 3 h. actives 0.62% (n = 370,000). O14672;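 active = inhibition above a per-campaign cutoff equal to the mean of compounds falling between control-based bounds plus 3 SD, cut at about 20% in these data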;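 note: 0% = DMSO wells while the 100% control is not disclosed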
Rce1 inhib: blocks yeast Ras-converting enzyme; Q03530; AID 2563; actives 0.27% (n = 290,000); calls only; yeast membranes, quenched prenylated peptide cleavage fluorescence;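 active = fall in fluorescence gain of 50% or more versus controls, with final raw signal at or below 3038400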;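 note: plate controls were neutral control wells for no effect and wells lacking membranes for full effect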
ADAM17 inh: inhibits human ADAM17. actives 0.83% (n = 370,000). inhibition, % at 6.95 µM. recombinant ADAM17, EDANS/DABCYL FRET peptide cleavage. P78536;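 active = inhibition above the mean of compounds lying between control limits plus 3 SD, set per campaign, cut at about 8.5% in these data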;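 note: 0% = DMSO-only wells as the low control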
Target sequence (P78536 215-824 limits assumed): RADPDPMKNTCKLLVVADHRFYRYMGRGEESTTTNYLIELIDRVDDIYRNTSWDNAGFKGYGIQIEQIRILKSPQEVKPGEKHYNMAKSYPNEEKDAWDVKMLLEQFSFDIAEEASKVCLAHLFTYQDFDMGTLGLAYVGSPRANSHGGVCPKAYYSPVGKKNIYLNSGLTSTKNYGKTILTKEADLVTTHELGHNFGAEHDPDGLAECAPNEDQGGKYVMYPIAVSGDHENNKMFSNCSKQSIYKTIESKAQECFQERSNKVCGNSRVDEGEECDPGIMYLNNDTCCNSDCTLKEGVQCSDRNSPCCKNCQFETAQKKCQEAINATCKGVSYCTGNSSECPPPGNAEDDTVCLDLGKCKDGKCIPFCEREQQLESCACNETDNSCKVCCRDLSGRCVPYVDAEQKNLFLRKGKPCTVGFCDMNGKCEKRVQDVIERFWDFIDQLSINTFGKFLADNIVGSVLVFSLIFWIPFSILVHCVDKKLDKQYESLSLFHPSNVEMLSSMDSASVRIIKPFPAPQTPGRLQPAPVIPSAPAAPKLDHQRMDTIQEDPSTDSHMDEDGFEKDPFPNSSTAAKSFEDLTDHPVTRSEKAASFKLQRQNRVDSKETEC
PLCb3 inh: inhibitors of human phospholipase C beta3; Q01970; Purified PLC-beta3, fluorogenic substrate, fluorescence; inhibition, % at 12.2 µM; actives 0.18% (n = 370,000); AID 720704;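 note: 0% = median of compound wells on plate and 100% = full blocker control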
PLCg1 ctr: counter-screen for PLC-beta3 inhibitors: inhibitors of human PLC-gamma1; purified PLC-gamma1, fluorogenic substrate, fluorescence; inhibition, % at 12.3 µM; actives 3.1% (n = 3,300); shares compounds with PLC-gamma1 inh; AID 743258; in the data active = inhibition above about 9.5%
PLCb3 confirm: confirmation of human PLC-beta3 inhibitors; inhibition, % at 12.3 µM; shares compounds with PLC-gamma1 inh; purified PLC-beta3, fluorogenic substrate fluorescence; actives 1% (n = 3,300)
* hit, by the source's call; i = inactive; nt = not tested or not shown. Compounds with a hit are over-represented: about 2.1% of the library has one in this group of screens. Cut-off read from the data, not from the text of the source, unless noted: active = inhibition above about 11%; inactive = the rest.

SMILES	PLC-gamma1 inh	ADAM10 inh	Rce1 inhib	ADAM17 inh	PLCb3 inh	PLCg1 ctr	PLCb3 confirm
O=S(=O)(O)c1cc(Cl)cc(N=Nc2ccc(O)cc2O)c1O	13*	8	nt	4	-6	-152	-151
CSc1ncccc1C(=O)Nc1cc(Cl)ccc1N1CCOCC1	-4	-3	nt	4	-8	nt	nt
CCOC(=O)N1CCN(C(=O)COc2ccccc2Cl)CC1	9.5*	5	nt	3	10	1	3
Cc1sc2nc(SCC(=O)NCCO)n(C)c(=O)c2c1C	1	3	i	1	3	nt	nt
Cc1nc(SCC(=O)Nc2cccc(S(=O)(=O)N3CCOCC3)c2)nc(C)c1C	14*	7	nt	7	4	-6	-3
O=c1c(Cl)c(NCc2ccccc2)cnn1C12CC3CC(CC(C3)C1)C2	3	-5	i	3	4	nt	nt
O=C(c1cccs1)N1CCc2c([nH]c3ccccc23)C1c1ccccn1 (stereo unspecified)	-6	4	i	1	-3	nt	nt
CCOC(=O)N1CCN(CCC(=O)Nc2ccc(C)cc2)CC1	11*	2	i	-1	1	0	-2
COc1cc(OC)nc(Nc2nc(C(N)CCc3ccccc3)cs2)n1 (stereo unspecified)	11*	3	nt	2	3	-9	-3
Cc1ccc(S(=O)(=O)N2CCC(C(=O)OC(C)C(=O)NC3CCCCC3C)CC2)cc1C (stereo unspecified)	3	2	nt	-1	-1	nt	nt
COc1ccc(OC)c(NC(=O)CSc2ccc(-c3cccnc3)nn2)c1	2	-1	i	-1	-6	nt	nt
CC(=O)C(Sc1ncnc2sc3c(c12)CCCC3)C(C)=O	-5	0	i	-1	-4	nt	nt
COc1ccccc1-c1csc(C(O)c2ccccc2)n1 (stereo unspecified)	4	-3	nt	3	0	nt	nt
CC(C)(C)OC(=O)C[C@@H]1C/C=C\C[C@H](CC(=O)N(CCO)Cc2ccccc2)C(=O)NCCOC1=O	6	3	nt	3	17*	-9	-6
COc1ccc(/C=N/NC(=O)c2ccn[nH]2)cc1CSc1ccccn1	1	6	i	-2	-6	nt	nt
CCOc1ccc(-c2n[nH]c(C)c2Oc2ccccc2OC)c(O)c1	9.6*	20	i	8	3	-4	-2
Cc1nnc(SCC(=O)Nc2sc3c(c2C#N)CCCCC3)n1N	-3	4	i	-2	-2	nt	nt
CCC1S/C(=N/N=C/c2cccs2)NC1=O (stereo unspecified)	15*	4	i	-3	2	3	-2
NC(=O)CCn1nc(-c2ccc(Cl)cc2)c2ccccc2c1=O	12*	2	i	-1	2	-7	-7
O=C(c1cc(Br)ccc1O)N1CCN(S(=O)(=O)Cc2ccccc2)CC1	4	0	nt	-1	-9	nt	nt
O=C(CCn1c(=S)oc2ccccc21)Nc1cccc(O)c1	8	12	i	4	12*	-4	-5
COc1ccc(C2=Nc3ccc(C)cc3C(c3ccccc3)N2CC(=O)NN)cc1 (stereo unspecified)	-8	-1	i	-3	-4	nt	nt
O=C(NC1CCCC1)C(c1ccccc1)N(C(=O)c1csnn1)c1ccccc1F (stereo unspecified)	9.9*	8	i	0	6	2	-3
Cc1ccc(-c2nc3c(C)cc(Br)cn3c2Cc2ccccc2C(F)(F)F)cc1	-3	-6	nt	0	-2	nt	nt
Cn1c(=NC(=O)C2CC2)sc2cccc(F)c21	11*	7	i	3	0	-6	-5
SMILES	PLC-gamma1 inh	ADAM10 inh	Rce1 inhib	ADAM17 inh	PLCb3 inh	PLCg1 ctr	PLCb3 confirm
CCOc1ccc(C(=O)Oc2cc(C)[nH]c(=O)c2[N+](=O)[O-])cc1	4	-10	i	-2	3	nt	nt
CCOc1ccc2nc(NC(=O)c3ccoc3C)sc2c1	-15	-24	i	-5	-19	nt	nt
C=CCn1c(=O)c(C(=O)Nc2ncccc2C)c(O)c2ccccc21	-4	0	nt	4	-8	nt	nt
Cc1cc(NC(=O)COc2ccccc2C(N)=O)no1	9.5*	0	nt	-3	4	-1	4
Nc1ccccc1C(=O)NC1CCCNC1=O (stereo unspecified)	-15	-139	i	-36	-30	nt	nt
CCOC(=O)[C@H](CCc1ccccc1)N[C@@H](C)C(=O)N1Cc2cc(OC)c(OC)cc2C[C@H]1C(=O)O	3	-2	nt	-1	3	nt	nt
COc1cccc(C2N=C(c3ccccc3C)NO2)c1OC (stereo unspecified)	-9	-3	i	-1	-8	nt	nt
CC(C)(C)NC(=O)CCCCCCCC(=O)NC(C)(C)C	13*	-2	i	5	11*	-6	-1
CSc1ccccc1NC(=O)CN(C)C(=O)/C=C/c1ccccc1	10*	-16	nt	-3	-4	2	8
Cc1ccccc1NC(=O)Cc1nc(COC(=O)c2cc([N+](=O)[O-])ccc2NCCO)cs1	10*	12	i	5	6	-5	-5
O=C(CC(=O)N/N=C/c1ccc(O)cc1)N/N=C/c1ccc(O)cc1	12*	-2	i	0	-1	-5	-2
CCCc1cc(=O)[nH]c(SCC(=O)Nc2ccc(Br)cc2Br)n1	1	-5	i	1	0	nt	nt
Cc1nc(C(F)(F)F)ccc1C(=O)N1CCCCCC1(C)C(=O)NCC(C)C (stereo unspecified)	16*	14	nt	7	7	-3	3
CS(=O)(=O)N(Cc1ccc(C(=O)NC2CCCC2)cc1)c1ccccc1	13*	8	i	6	1	-6	-14
CN(CC(=O)Nc1ccc(F)c(F)c1F)C1CCCCC1	10*	-4	i	4	2	-5	-4
Cc1ccc(NC(=S)N2CCC(N(C)CC3CCCO3)CC2)cc1C (stereo unspecified)	3	-4	i	-3	-4	nt	nt
Cc1cc(C(=O)N2CCCC(C(=O)c3cccc4ccccc34)C2)nc(C)n1 (stereo unspecified)	10*	6	i	0	-1	-2	-4
CC1CCC(NC(=O)CCN2C(=O)C3CC=CCC3C2=O)CC1 (stereo unspecified)	12*	10	nt	1	0	-2	1
COc1ccccc1CNC(=O)CN1CCN(S(=O)(=O)c2cccs2)CC1	0	0	i	-3	-2	nt	nt
CC(O)(c1cccc(F)c1)c1nc(-c2cccc(F)c2)cs1 (stereo unspecified)	11*	2	nt	5	-3	-2	0
O=C(CCN1C(=O)C2C3C=CC(C4CC34)C2C1=O)Oc1ccccc1 (stereo unspecified)	1	8	i	-1	-2	nt	nt
CNC[C@H]1Oc2cc(Br)ccc2S(=O)(=O)N([C@@H](C)CO)C[C@@H]1C	2	-7	nt	-2	5	nt	nt
